Test systems include NCI-H23 lung; NCI-H226 lung; NCI-H322M lung; HOP-62 NSCLC; NCI-H460 lung; HOP-92 NSCLC; NCI-H522 lung; A549/ATCC NSCLC; 786-0 renal; COLO 205 colon; DU-145 prostate; K-562 leukemia; MALME-3M melanoma; MDA-MB-231 breast; RXF 393 renal; SF-268 CNS; SF-295 CNS; SF-539 CNS; UACC-257 melanoma; M14 melanoma.
What all share (experiment): NCI-60 one-dose screen, 48 h (100 = growth as untreated, 0 = no growth, -100 = all killed)
Holding throughout (conditions): 10 µM unless noted

This is part of a sample that, as a whole, favours compounds with a hit. Of some 83,000 tested, about 20% had one in any assay.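 48-hour exposure, single concentration, 96-well plates; percent growth endpoint where 0 means no net growth. Active: below 10.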 Unmarked numbers belong to inactive results. Active and inactive are the calls of the source.

For `O=S(Nc1ccccc1)c1ccc(Cl)cc1` (stereo not given), the growth was 105% with NCI-H23 lung; 99.9% with NCI-H226 lung; 104% in the assay with NCI-H322M lung; 92% in the assay on HOP-62 NSCLC; 95.1% in the assay with NCI-H460 lung; 103% with HOP-92 NSCLC. In addition, the growth with NCI-H522 lung is 82.8%; in the assay with A549/ATCC NSCLC, 78.9%; in the assay on 786-0 renal it was 103%; in the assay on COLO 205 colon, 102%; with DU-145 prostate it was 116%; in the assay on K-562 leukemia, 94.6%. Besides, the growth is 108% in the assay on MALME-3M melanoma; 103% in the assay with MDA-MB-231 breast; 99.2% in the assay with RXF 393 renal; 100% in the assay on SF-268 CNS; 107% in the assay on SF-295 CNS; 102% in the assay with SF-539 CNS. In addition, the values for the growth with UACC-257 melanoma and in the assay with M14 melanoma were 86.2% and 99.2%, respectively.
For the molecule `O=C(/C=C/c1ccccc1)N(C1CCCCC1)C1CCCCC1`, the growth in the assay with NCI-H23 lung was 74.3%; in the assay on NCI-H226 lung it was 84.7%; with NCI-H322M lung, 105%; in the assay with HOP-62 NSCLC, 131%; with NCI-H460 lung, 86.8%; in the assay on HOP-92 NSCLC it was 84.3%. In addition, the growth was 70.9% in the assay on NCI-H522 lung; 73.8% in the assay on A549/ATCC NSCLC; 82.2% in the assay on 786-0 renal; 99.9% in the assay with COLO 205 colon; 104% in the assay on DU-145 prostate; 81.1% with K-562 leukemia. The growth was 104% in the assay on MALME-3M melanoma; 86% in the assay on MDA-MB-231 breast; 84.7% with RXF 393 renal; 104% with SF-268 CNS; 78.1% in the assay on SF-295 CNS; 105% with SF-539 CNS. The figures for the growth in the assay with UACC-257 melanoma and with M14 melanoma were 80.7% and 87.6%, respectively.
On to `CS(=O)(=O)Nc1cc(-c2ccc3ncnc(Nc4ccc5c(cnn5Cc5ccccc5F)c4)c3c2)cnc1Cl`, for which the growth with NCI-H23 lung was 41.8%; in the assay on NCI-H226 lung, 66.7%; with NCI-H322M lung it was 62%; in the assay on HOP-62 NSCLC it was 40.3%; with NCI-H460 lung it was 59.4%; with HOP-92 NSCLC it was -21.4% (active). The growth was 34.3% with NCI-H522 lung; 71.3% in the assay with A549/ATCC NSCLC; 53.1% with 786-0 renal; 59.4% in the assay on COLO 205 colon; 51.9% with DU-145 prostate; 57.3% with K-562 leukemia. Besides, the growth with MALME-3M melanoma is -7.51% (active); in the assay on MDA-MB-231 breast, 36.1%; in the assay with RXF 393 renal, 20.2%; in the assay on SF-268 CNS, 24.3%; in the assay on SF-295 CNS, 60.9%; with SF-539 CNS, 34.5%. Moreover, the growth in the assay with UACC-257 melanoma is 52.9%; in the assay with M14 melanoma it was 39.1%.
Take `COCCn1cc(-c2nc(-c3cn(CCOC)c4ncccc34)cs2)c2cc(F)ccc21`: the growth in the assay on NCI-H23 lung is 53.5%; with NCI-H226 lung, 75.4%; in the assay on NCI-H322M lung, 46.9%; with HOP-62 NSCLC, 74.4%; with NCI-H460 lung, 49.7%; with HOP-92 NSCLC, 56.9%. Besides, the growth was 33.3% in the assay with NCI-H522 lung; 53.7% with A549/ATCC NSCLC; 76.6% in the assay with 786-0 renal; 35.5% in the assay on COLO 205 colon; 86.1% in the assay with DU-145 prostate; 63.7% in the assay on K-562 leukemia. In addition, the growth is 95.3% with MALME-3M melanoma; 44.9% in the assay on MDA-MB-231 breast; 86.5% in the assay with RXF 393 renal; 91.6% with SF-268 CNS; 74.7% in the assay on SF-295 CNS; 76.1% with SF-539 CNS. Also, the growth in the assay on UACC-257 melanoma was 69.5%; with M14 melanoma it was 66.6%.
`COC(=O)[C@@]1(C)CC[C@]2(C)CC[C@]3(C)C4=CC=C5C(=CC(=O)C(O)=C5C)[C@]4(C)[C@@H](O)C[C@@]3(C)[C@@H]2C1`: the growth in the assay on NCI-H23 lung is 49.2%; in the assay with NCI-H226 lung it was 98.7%; with NCI-H322M lung, 96.8%; in the assay on HOP-62 NSCLC, 89.7%; in the assay on NCI-H460 lung, 63.6%; with HOP-92 NSCLC, -3.8% (active). Also, the growth in the assay on NCI-H522 lung was -24.2% (active); in the assay on A549/ATCC NSCLC, 88.3%; in the assay with 786-0 renal it was -30.3% (active); with COLO 205 colon it was 12.8%; in the assay on DU-145 prostate, 21.3%; with K-562 leukemia, 8.3% (active). Besides, the growth is 7.58% (active) in the assay with MALME-3M melanoma; -0.344% (active) with MDA-MB-231 breast; -35.1% (active) in the assay on RXF 393 renal; 62.5% in the assay with SF-268 CNS; 74.8% in the assay with SF-295 CNS; -8.84% (active) in the assay on SF-539 CNS. Besides, the growth was 32% in the assay on UACC-257 melanoma and 7.16% (active) with M14 melanoma.
`COc1ccc2cc(-c3nc4ccc(C)cn4c3NCc3ccco3)c(=O)[nH]c2c1`: the growth in the assay with NCI-H23 lung was 70.2%; with NCI-H226 lung it was 76.4%; in the assay on NCI-H322M lung, 74.1%; in the assay with HOP-62 NSCLC, 90.7%; with NCI-H460 lung, 88.9%; in the assay with HOP-92 NSCLC, 20.6%. Also, the growth was 87.3% in the assay on NCI-H522 lung; 85.2% in the assay on A549/ATCC NSCLC; 67.9% in the assay with 786-0 renal; 76% with COLO 205 colon; 71.7% in the assay on DU-145 prostate; 74.3% in the assay with K-562 leukemia. In addition, the growth in the assay with MALME-3M melanoma is 75.4%; in the assay with MDA-MB-231 breast, 49.6%; with RXF 393 renal it was 73.4%; in the assay on SF-268 CNS it was 71.6%; in the assay with SF-295 CNS it was 74.8%; with SF-539 CNS it was 65.5%. Further, the growth is 103% in the assay with UACC-257 melanoma and 86.8% in the assay with M14 melanoma.
`CCN1CCN(CCNc2nccc(-c3c(-c4ccc(F)c(O)c4)nc4occn34)n2)S1(=O)=O`: the growth was 14% in the assay with NCI-H23 lung; 6.71% (active) in the assay on NCI-H226 lung; 64.3% with NCI-H322M lung; 33.7% with HOP-62 NSCLC; 34.9% in the assay on NCI-H460 lung; 68.5% in the assay on HOP-92 NSCLC. Moreover, the growth with NCI-H522 lung is -3.38% (active); with A549/ATCC NSCLC, 23%; in the assay with 786-0 renal it was 56.7%; in the assay on COLO 205 colon it was 29%; in the assay on DU-145 prostate, 26.8%; with K-562 leukemia, 10.3%. The growth with MALME-3M melanoma was 26.4%; with MDA-MB-231 breast, 73.2%; with RXF 393 renal, 25.8%; in the assay on SF-268 CNS, 28%; with SF-295 CNS, 28.9%; in the assay with SF-539 CNS, 75.9%. Also, the growth was 43.6% with UACC-257 melanoma and 21.6% in the assay on M14 melanoma.

The values above are taken from PubChem BioAssay (NCI).
